Results on 50 compounds are retold here after PubChem BioAssay AID588855 (National Center for Advancing Translational Sciences (NCATS), 2011).

Out of some 410,000 compounds screened, about 5,000 (1.2%) were called active. Another 13% or so got no clear call; they are omitted. Calls come from the whole dose curve; as a rule, active = well fitted inhibition curve with a large enough effect; inconclusive = small, poorly fitted or top-dose-only effect; inactive = no such curve, though single readings can be large or run the other way. The sample as a whole holds a higher share of actives than the screen did.
% is set by controls: 0 for no effect and ±100 for the full control effect; potency is the fitted concentration of half-maximal effect.

This test is described as follows: qHTS for Inhibitors of TGF-b. Note: nearly all actives have a fitted effect of over 65% in size. To be noted: HepG2 CAGA-GFP TGF-b/SMAD3 reporter, GFP fluorescence, 18 h, TGF-beta stimulated, 500 pg/mL final; series mostly up to 46.1 µM; activity, negative = inhibition: at the top concentration. The method in brief: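 Smad-responsive CAGA-GFP expression was quantified in HEPG2 cells exposed to compounds and 500 pg/mL final TGF-beta for 18 h at 37 degrees C; unstimulated wells defined full inhibition.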
In general terms: qHTS replaces the single test concentration by a dilution series.
`CN1C(=O)c2[nH]nc(-c3ccc(F)cc3)c2C1c1ccccn1` (stereo not given): the “activity, negative = inhibition” value was -0.168% (inactive). As for `CCC(=O)N1c2ccccc2CC1C(=O)N1CCN(c2ccccc2F)CC1` (stereo not given), the “activity, negative = inhibition” value was -0.708% (inactive). On the same count and under the same terms, the value for `CO[C@H]1O[C@@H]2O[C@@]3(C)CC[C@@H]4[C@@H](C)CC[C@@H]([C@H]1C)[C@@]24OO3` was 13% (inactive). As for `COc1cccc(-c2cc3nc4c(c(N5CCC6(CC5)OCCO6)n3n2)CCCC4)c1`, the Potency was 12.6 µM (active). `O=[N+]([O-])c1ccccc1SNc1ccccn1`: the “activity, negative = inhibition” value was -21.9% (inactive). Take `S=C(Nc1ccc(Br)cc1)NC1CCN(Cc2ccccc2)CC1`: the Potency is 10 µM (active). Consider `Cc1nnc(SC(C(=O)Nc2cc(Cl)cc(Cl)c2)c2ccccc2)[nH]c1=O` (stereo not given), for which the Potency is 17.8 µM (active). Turning to `CC(=O)c1ccc2c(c1)c1ccccc1n2CC(C)C`, the Potency was 7.08 µM (active). As for `O=C(CCl)Nc1ccc(Sc2ccc(NC(=O)CCl)cc2)cc1`, the Potency was 10 µM (active). Consider `Cc1nn(Cc2ccc(Cl)cc2)c(Cl)c1/C=N/NC(=O)CNc1ccccc1F`, for which the “activity, negative = inhibition” value is 0% (inactive). Turning to `CCOC(=O)C1=C(c2ccccc2)Nc2ncnn2C1c1ccc(Cl)cc1` (stereo not given), the “activity, negative = inhibition” value is 9.18% (inactive). As for `CCOC(=O)c1c(C)[nH]c(CCC(=O)Nc2ccc(OC)c(OC)c2)c1C`, the “activity, negative = inhibition” value is -4.89% (inactive). Same read-out and setting: to `COc1ccc(-c2cn3c(C)c(C(=O)Nc4cc(C)cc(C)c4)sc3n2)cc1` belongs 0.33% (inactive). Turning to `O=C(CC(c1cccs1)N1Cc2ccccc2C1=O)Nc1ccc(F)cc1F` (stereo not given), the “activity, negative = inhibition” value is -4.03% (inactive).

As for `Clc1ccc(Nc2nc(-c3cccs3)cs2)nc1`, the Potency was 11.2 µM (active). As for `O=C(NC1CC(=O)N(c2ccc(F)cc2)C1)c1cccs1` (stereo not given), the “activity, negative = inhibition” value was -3.09% (inactive). `CCCOc1ccccc1C1CC(=O)Nc2cc3c(cc21)OCO3` (stereo not given): the Potency was 7.08 µM (active). Consider `Cc1ccc(NC(=O)CSc2cccc3cccnc23)c(C)c1`, for which the Potency is 14.1 µM (active). On to `O=S(=O)(NCCOc1cccc2cccnc12)c1ccc(F)cc1`, for which the “activity, negative = inhibition” value is -15.5% (inactive). For `Cc1ccc(C=O)c([B-](F)(F)F)c1`, the “activity, negative = inhibition” value was 14.7% (inactive). Turning to `CSc1nc(=O)c2c(n1C)NC(=O)CC2c1ccccc1OC(C)C` (stereo not given), the “activity, negative = inhibition” value was -2.01% (inactive). On to `CN(C)c1ccc(/C=C/c2c3ccccc3nc3ccccc23)cc1`, for which the “activity, negative = inhibition” value was -19.8% (inactive). In the case of `Cc1nc(-c2ccccc2)sc1C(=O)/C=C/c1ccccc1`, the Potency is 10 µM (active). Consider `CCCCNS(=O)(=O)CCNCc1ccccc1OC`, for which the “activity, negative = inhibition” value was 6.03% (inactive).

Regarding `O=C(O)C1CC=CC2CCN(C3CCCCC3)C(=O)C21` (stereo not given), the “activity, negative = inhibition” value was -5.85% (inactive). For `COc1cc(NC(=O)c2noc3c2CSc2ccccc2-3)cc(OC)c1OC`, the “activity, negative = inhibition” value is -8.23% (inactive). On the same count and under the same terms, to `Cc1ccc([N+](=O)[O-])cc1S(=O)(=O)N1CCCN(C)CC1` belongs -1.45% (inactive). As to `Cc1ccc(OCC(=O)OCc2cc(=O)n3nc(C4CC4)sc3n2)cc1C`, the “activity, negative = inhibition” value is 4.88% (inactive). Turning to `c1ccc(C2CNCc3c2ccc2ccccc32)cc1` (stereo not given), the Potency is 12.6 µM (active).

Take `CCOC(=O)CN1CCC(c2ccccc2)CC1`: the “activity, negative = inhibition” value was -5.44% (inactive). With `CCc1ccccc1N(C)C(=O)C1CCCN(c2ncnc3onc(-c4ccc(F)cc4)c23)C1` (stereo not given), the “activity, negative = inhibition” value was -7.58% (inactive). `CCN(C(=O)COc1ccc(C(=O)c2ccccc2)cc1)c1ccccc1`: the “activity, negative = inhibition” value is -18% (inactive).

In the case of `CCOC(=O)c1cc(-c2ccccc2)n(-c2cccc(C(=O)Nc3cc(OC)cc(OC)c3)c2)c1C`, the “activity, negative = inhibition” value is -22.2% (inactive). Regarding `COc1cccc(CNC(=O)C(NS(=O)(=O)c2ccc3nc(C)sc3c2)C(C)C)c1` (stereo not given), the “activity, negative = inhibition” value was -0.357% (inactive). On to `Brc1cccc(-c2nnn3c2nc(NC2CCCCC2)c2ccccc23)c1`, for which the “activity, negative = inhibition” value was -8.48% (inactive). On the same count and under the same terms, to `CSc1ccc(C2c3c(oc4ccccc4c3=O)C(=O)N2CCCN2CCOCC2)cc1` (stereo not given) belongs 16.9% (inactive). In the case of `Cc1ccc(-c2nnc(SCc3ccccc3C)o2)cc1`, the “activity, negative = inhibition” value was -13.1% (inactive). Turning to `OCCNc1nc(Nc2ccc(Cl)c(Cl)c2)nc2ccccc12`, the Potency was 11.2 µM (active). On to `C#CCOc1ccc(C2CC(=O)Nc3c2c(C)nn3-c2nc(C)cc(C)n2)cc1` (stereo not given), for which the “activity, negative = inhibition” value was -1.64% (inactive). Regarding `COc1ccc(C(=O)Nc2ccc(-n3nncc3-c3ccccc3)cc2)cc1OC`, the “activity, negative = inhibition” value is 13.3% (inactive). The same measure, in the same setting: the value for `CCOCCCNC(=O)c1c(NC(=O)c2nc(SC)ncc2Cl)sc2c1CCCC2` was 11.6% (inactive); that for `CCOC(=O)Nc1ccc2c(c1)N(C(=O)CCN1CCN(CCO)CC1)c1ccccc1CC2` was -2.31% (inactive). As to `O=C(NCCCN1CCN(c2cccc(Cl)c2)CC1)c1nnc(Cc2ccc(F)cc2Cl)o1`, the Potency was 10 µM (active). As for `O=C(CC(c1cccs1)N1Cc2ccccc2C1=O)Nc1ccc(F)c(F)c1` (stereo not given), the “activity, negative = inhibition” value is -4.52% (inactive).

For the compound `Cc1ccc(C(=O)N/C(=C\c2cccs2)C(=O)NCCc2ccccn2)cc1C`, the “activity, negative = inhibition” value is -4.67% (inactive). Still for that read-out and setting: to `Cc1csc(NCC(=O)c2c[nH]c3ccccc23)n1` belongs -1.4% (inactive). Take `Cc1cc(C)cc(NC(=O)CSc2oc(-c3ccccc3)nc2S(=O)(=O)c2ccc(Cl)cc2)c1`: the “activity, negative = inhibition” value is 4.95% (inactive). On to `Cc1ccccc1C(=O)Nc1cc(C)c(O)c(-c2nc3ccccc3o2)c1`, for which the “activity, negative = inhibition” value was -8.84% (inactive). On the same count and under the same terms, to `O=C1CSC2(C(=O)N(Cc3ccccc3)c3ccccc32)N1c1cccc(F)c1` (stereo not given) belongs -24.9% (inactive); to `CCOc1ccc(-c2nonc2NC(=O)c2oc3ccc(C)cc3c2C)cc1OCC`, 13% (inactive).
